In PubChem BioAssay (NCATS):
Inconclusive results are not listed. Activity calls are given as the source filed them. Unless noted, calls come from the whole dose curve.

Key:
[1] = Cell Viability - BJ (AID 421); conditions: BJ fibroblast viability, qHTS;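 note: potency is the fitted concentration of half-maximal effect; cells exposed to compound for 40 hours at 37 °C before readout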
In short: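 Normal human BJ foreskin fibroblasts, 1500/well in complete medium, treated 40 hr at 37 °C. Cellular ATP by CellTiter-Glo luminescence; normalized to DMSO and 100 uM tamoxifen, AC50 from Hill fit.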

[2] = Cell Viability - Jurkat (AID 426;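 active = dose-dependent loss of cell ATP signal giving a full or clear fitted curve, ranked by lower potency value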; note: potency is the fitted concentration of half-maximal effect); conditions: qHTS
In short: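 Cytotoxicity was scored as loss of cellular ATP, measured by luciferase-based luminescence, in Jurkat clone E6-1 cells after 40 h compound treatment; tamoxifen and doxorubicin served as positive controls.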

[3] = Cell Viability - Hek293 (AID 427;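 active = compounds whose dose-response curve shows a full or clear partial loss of cell viability, called from curve shape rather than a numeric limit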;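 note: potency is the fitted concentration of half-maximal effect; cells exposed to compound for 40 hours at 37 °C before reading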); conditions: qHTS
In short: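 HEK293 cells in complete medium were exposed to compound for 40 hr at 37 °C, then cellular ATP was read by CellTiter-Glo luminescence. Data were normalized to DMSO (basal) and 100 uM tamoxifen (100% inhibition), and AC50 came from Hill fits.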

[4] = Cell Viability - HepG2 (AID 433); conditions: qHTS;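 note: potency is the fitted concentration of half-maximal effect; potency for ATP loss meaning cytotoxicity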
In short: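 HepG2 cells, 1500 per well, treated 40 hr at 37 °C in complete medium; viability from intracellular ATP by CellTiter-Glo luminescence. Normalized to DMSO and 100 uM tamoxifen; AC50 from Hill fit of qHTS concentration-response.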

[5] = Cell Viability - MRC5 (AID 434); conditions: MRC5 lung fibroblast viability, qHTS;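 note: potency is the fitted concentration of half-maximal effect; potency reflects cytotoxicity seen as loss of intracellular ATP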
In short: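 AC50 values come from Hill-equation fits of intracellular ATP loss, measured by CellTiter-Glo luminescence. Normal lung fibroblasts (MRC5) had 40 hr compound treatment at 37 C, normalized between DMSO and 100 uM tamoxifen.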

[6] = Cell Viability - SK-N-SH (AID 435); conditions: SK-N-SH neuroblastoma cell viability qHTS;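 note: potency is the fitted concentration of half-maximal effect; compound exposure lasted 40 h at 37 °C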
In short: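 SK-N-SH neuroblastoma cells (1500/well) treated 40 h at 37 °C in complete medium; viability read as cellular ATP by CellTiter-Glo luminescence. Normalized to DMSO and 100 uM tamoxifen; AC50 from Hill fits of qHTS concentration-response.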

[7] = target: Mitogen-activated protein kinase 10 (Mus musculus) (UniProt Q61831); experiment: JNK3 AlphaScreen Assay (AID 530; active = well fitted curve in either direction with a large enough effect, not every such curve was filed as active;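 note: kinase came from lysate of stimulated human HepG2 cells; signal reports phosphorylation of biotinylated GST-cJun 1-79 at Ser73 with 10 µM ATP; % is set by controls: 0 for no effect and ±100 for the full control effect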); conditions: JNK3 lysate, c-Jun phosphorylation; series mostly up to 57.1 µM
In short: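 Kinase buffer: 20 mM Tris-HCl pH 7.6, 10 mM MgCl2, 1 mM DTT, 0.1 mM Na3VO4, 0.01% Tween-20; ATP 10 uM. Substrate biotin-GST-cJun(1-79), enzyme from activated HepG2 lysates. Detection by Ser73 phospho-antibody AlphaScreen.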

[8] = Cell Viability - N2a (AID 540; active = well fitted curve in the direction sought with a large enough effect; an effect the other way counts as inactive or inconclusive;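 note: plate controls were DMSO alone for no effect and tamoxifen control for full effect; nearly all actives have a fitted effect of over 45% in size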); conditions: N2a mouse neuroblastoma cell viability; activity change, negative = cytotoxicity: at 92.2 µM (top of the series)
In short: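 In this qHTS cytotoxicity screen, ATP-dependent luciferase luminescence reports viable N2a cells after a 40 hr compound exposure in complete culture medium. Potencies are AC50 values from standard Hill equation fits.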

[9] = Cell Viability - NIH 3T3 (AID 541; active = well fitted curve in the direction sought with a large enough effect; an effect the other way counts as inactive or inconclusive;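 note: plate controls were DMSO alone for no effect and tamoxifen positive control for full effect; nearly all actives have a fitted effect of over 25% in size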); conditions: NIH 3T3 cell viability, qHTS; activity change, negative = cytotoxicity: at 92.2 µM (top of the series)
In short: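 In this cytotoxicity screen, acute toxicity is scored as an ATP drop measured by CellTiter-Glo in NIH 3T3 fibroblasts following a 40 hr, 37 °C incubation with compound.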

[10] = Cell Viability - HUV-EC-C (AID 542; active = well fitted curve in the direction sought with a large enough effect; an effect the other way counts as inactive or inconclusive; note: % is set by controls: 0 for no effect and ±100 for the full control effect; nearly all actives have a fitted effect of over 35% in size); conditions: HUV-EC-C endothelial cell viability, qHTS; series mostly up to 92.2 µM
In short: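 Concentration-dependent ATP loss in HUV-EC-C cells is the measure. Exposure lasts 40 hr at 37 °C; luminescence follows CellTiter-Glo addition, and Hill fits give AC50.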

CCOCCOCC
inactive: Potency [1] > 92 µM | Potency [2] > 92 µM | Potency [3] > 92 µM | Potency [4] > 92 µM | Potency [5] > 92 µM | Potency [6] > 92 µM | outcome [7] | activity change, negative = cytotoxicity [8] -1.44% | Potency [9] | Potency [10]

CCc1ccccc1
inactive: Potency [1] > 92 µM | Potency [2] > 92 µM | Potency [3] > 92 µM | Potency [4] > 92 µM | Potency [5] > 92 µM | Potency [6] > 92 µM | outcome [7] | activity change, negative = cytotoxicity [8] -7.66% | Potency [9] | Potency [10]

CCCCOCCOCCOCCCC
inactive: Potency [1] > 92 µM | Potency [2] > 92 µM | Potency [3] > 92 µM | Potency [4] > 92 µM | Potency [5] > 92 µM | Potency [6] > 92 µM | outcome [7] | activity change, negative = cytotoxicity [8] 3.3% | Potency [9] | Potency [10]

C=CCCCC
inactive: Potency [1] > 92 µM | Potency [2] > 92 µM | Potency [3] > 92 µM | Potency [4] > 92 µM | Potency [5] > 92 µM | Potency [6] > 92 µM | outcome [7] | activity change, negative = cytotoxicity [8] 6.23% | Potency [9] | Potency [10]

CC(=O)c1cccc([N+](=O)[O-])c1
inactive: Potency [1] > 92 µM | Potency [2] > 92 µM | Potency [3] > 92 µM | Potency [4] > 92 µM | Potency [5] > 92 µM | Potency [6] > 92 µM | outcome [7] | activity change, negative = cytotoxicity [8] 0.298% | Potency [9] | Potency [10]

Cc1ccc(CO)cc1
inactive: Potency [1] > 92 µM | Potency [2] > 92 µM | Potency [3] > 92 µM | Potency [4] > 92 µM | Potency [5] > 92 µM | Potency [6] > 92 µM | outcome [7] | activity change, negative = cytotoxicity [8] -2.9% | Potency [9] | Potency [10]

CSCCC=O
inactive: Potency [1] > 92 µM | Potency [2] > 92 µM | Potency [3] > 92 µM | Potency [4] > 92 µM | Potency [5] > 92 µM | Potency [6] > 92 µM | outcome [7] | activity change, negative = cytotoxicity [8] -17.9% | Potency [9] | Potency [10]

CCC(C)O (stereo not given)
inactive: Potency [1] > 92 µM | Potency [2] > 92 µM | Potency [3] > 92 µM | Potency [4] > 92 µM | Potency [5] > 92 µM | Potency [6] > 92 µM | outcome [7] | activity change, negative = cytotoxicity [8] -8.95% | Potency [9] | Potency [10]

CC(C)(O)CCC(C)(C)O
inactive: Potency [1] > 92 µM | Potency [2] > 92 µM | Potency [3] > 92 µM | Potency [4] > 92 µM | Potency [5] > 92 µM | Potency [6] > 92 µM | outcome [7] | activity change, negative = cytotoxicity [8] 3.94% | Potency [9] | Potency [10]

CC(=O)OC(C)C
inactive: Potency [1] > 92 µM | Potency [2] > 92 µM | Potency [3] > 92 µM | Potency [4] > 92 µM | Potency [5] > 92 µM | Potency [6] > 92 µM | outcome [7] | activity change, negative = cytotoxicity [8] 3.96% | Potency [9] | Potency [10]

CC(C)C=O
inactive: Potency [1] > 92 µM | Potency [2] > 92 µM | Potency [3] > 92 µM | Potency [4] > 92 µM | Potency [5] > 92 µM | Potency [6] > 92 µM | outcome [7] | activity change, negative = cytotoxicity [8] -13.8% | Potency [9] | Potency [10]

CCCCC(CC)C(=O)O (stereo not given)
inactive: Potency [1] > 92 µM | Potency [2] > 92 µM | Potency [3] > 92 µM | Potency [4] > 92 µM | Potency [5] > 92 µM | Potency [6] > 92 µM | outcome [7] | activity change, negative = cytotoxicity [8] 4.15% | Potency [9] | Potency [10]

CC=C(Cl)Cl
inactive: Potency [1] > 92 µM | Potency [2] > 92 µM | Potency [3] > 92 µM | Potency [4] > 92 µM | Potency [5] > 92 µM | Potency [6] > 92 µM | outcome [7] | activity change, negative = cytotoxicity [8] -2.96% | Potency [9] | Potency [10]

Nc1cc(S(=O)(=O)O)ccc1O
inactive: Potency [1] > 92 µM | Potency [2] > 92 µM | Potency [3] > 92 µM | Potency [4] > 92 µM | Potency [5] > 92 µM | Potency [6] > 92 µM | outcome [7] | activity change, negative = cytotoxicity [8] -15.5% | Potency [9] | Potency [10]

Cc1ccc(C)cc1
inactive: Potency [1] > 92 µM | Potency [2] > 92 µM | Potency [3] > 92 µM | Potency [4] > 92 µM | Potency [5] > 92 µM | Potency [6] > 92 µM | outcome [7] | activity change, negative = cytotoxicity [8] -13.5% | Potency [9] | Potency [10]

C=C(C)C1CC=C(C)C(OC(C)=O)C1 (stereo not given)
inactive: Potency [1] > 92 µM | Potency [2] > 92 µM | Potency [3] > 92 µM | Potency [4] > 92 µM | Potency [5] > 92 µM | Potency [6] > 92 µM | outcome [7] | activity change, negative = cytotoxicity [8] -2.86% | Potency [9] | Potency [10]

CCOc1cc(OCC)c(C(C)=O)cc1OCC
inactive: Potency [1] > 92 µM | Potency [2] > 92 µM | Potency [3] > 92 µM | Potency [4] > 92 µM | Potency [5] > 92 µM | Potency [6] > 92 µM | outcome [7] | activity change, negative = cytotoxicity [8] -7.23% | Potency [9] | Potency [10]

O=C(O)c1ccc(Cl)c(Cl)c1
inactive: Potency [1] > 92 µM | Potency [2] > 92 µM | Potency [3] > 92 µM | Potency [4] > 92 µM | Potency [5] > 92 µM | Potency [6] > 92 µM | outcome [7] | activity change, negative = cytotoxicity [8] 1.1% | Potency [9] | Potency [10]

O=C(O)c1ccc(Cl)cc1Cl
inactive: Potency [1] > 92 µM | Potency [2] > 92 µM | Potency [3] > 92 µM | Potency [4] > 92 µM | Potency [5] > 92 µM | Potency [6] > 92 µM | outcome [7] | activity change, negative = cytotoxicity [8] 7.33% | Potency [9] | Potency [10]

O=CNc1ccccc1
inactive: Potency [1] > 92 µM | Potency [2] > 92 µM | Potency [3] > 92 µM | Potency [4] > 92 µM | Potency [5] > 92 µM | Potency [6] > 92 µM | outcome [7] | activity change, negative = cytotoxicity [8] 5.69% | Potency [9] | Potency [10]

O=c1[nH][nH]c(=O)c2cc([N+](=O)[O-])ccc12
inactive: Potency [1] > 92 µM | Potency [2] > 92 µM | Potency [3] > 92 µM | Potency [4] > 92 µM | Potency [5] > 92 µM | Potency [6] > 92 µM | outcome [7] | Potency [9] | Potency [10]

Cc1cccc2cccnc12
inactive: Potency [1] > 92 µM | Potency [2] > 92 µM | Potency [3] > 92 µM | Potency [4] > 92 µM | Potency [5] > 92 µM | Potency [6] > 92 µM | outcome [7] | Potency [9] | Potency [10]

Cc1ccc(S(=O)(=O)NC2CCCCC2)cc1
inactive: Potency [1] > 92 µM | Potency [2] > 92 µM | Potency [3] > 92 µM | Potency [4] > 92 µM | Potency [5] > 92 µM | Potency [6] > 92 µM | outcome [7] | Potency [9]

CCOCC(=O)O
inactive: Potency [1] > 92 µM | Potency [2] > 92 µM | Potency [3] > 92 µM | Potency [4] > 92 µM | Potency [5] > 92 µM | Potency [6] > 92 µM | outcome [7] | Potency [9] | Potency [10]
